Screening data as filed in PubChem.
Only some compounds are listed: those with a hit (about 5.7% of all), similar ones and a draw of the others.
ATXN2 expr inh: ATXN2 expression inhibition; HEK-293 ATXN2-luciferase reporter, luminescence, 24 h; 360,000 tested, 0.72% active; Potency, µM (top dose mostly 57 µM), usual class: inhibitors; further: nearly all actives have a fitted effect of over 55% in size
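ATXN2-luciferase reporter cells (luciferase flanked by upstream and downstream ATXN2 gene portions) were treated 24 h at 37 °C with compounds at up to 57 uM. SteadyGlo luminescence gave expression; GF-AFC fluorescence gave viability.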
TGFb SMAD3 inh: blocks TGF-b signaling; 410,000 tested, 1.2% active; Potency, µM (titrated, usually from 46.1 µM), hits mostly inhibitors; HepG2 CAGA-GFP TGF-b/SMAD3 reporter, GFP fluorescence, 18 h; TGF-beta stimulated, 500 pg/mL final; further: nearly all actives have a fitted effect of over 65% in size
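TGF-beta reporter screen: HEPG2 CAGA-GFP, 1% FBS, 500 pg/mL TGF-beta final, 18 h; per-cell GFP summed per well; curves fitted and categorized by class.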
ATXN viability: viability counter-screen for ATXN expression inhibitors; S2 cells (HEK-293 line with an ATXN2-luciferase reporter) viability, CellTiter-Fluor protease fluorescence, 24 h; Potency, µM (doses to about 56.7 µM), usual class: cytotoxic; 400,000 tested, 0.49% active; AID 651635; further: nearly all actives have a fitted effect of over 40% in size
IL1B secr inh: inhibitors of inflammasome signaling (IL-1 beta secretion); 360,000 tested, 4.7% active; activity change, % at 57.5 µM; AID 743279; THP-1 LPS/ATP IL-1B secretion, AlphaLISA, 16 h; active compounds read low; in the data active means activity change below about -50%; inconclusive means mostly about -30% to -49%
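THP-1 cells pretreated 1 hr with compounds (up to 57.5 uM final), then stimulated with LPS (250 ng/mL final) plus ATP (1.25 mM final); secreted IL-1B measured by AlphaLISA after 16 hr, decreased signal indicating inhibition.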
HepG2 viability: counter-screen for TGF-b inhibitors: cytotoxicity in HepG2 cells. AID 588856. Potency, µM (top dose mostly 46.1 µM), actives largely listed as cytotoxic. 410,000 tested, 0.76% active. HepG2 CAGA-GFP viability, ATP luminescence, 18 h
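CellTiter-Glo luminescence gave cytotoxicity after 18 hours at 37 degrees C. The cells were HepG2 CAGA-GFP in 1% FBS DMEM, stimulated with 500 pg/mL TGF-beta after compound addition. %Activity was normalised to no-cell wells (complete cell-killing) and DMSO (no toxicity), and curves were fitted and classified.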
Hits are given with their value; . = inactive; ? = inconclusive; / = not tested or not shown; ! = a repeat was not active; [ ] = another dose, or the depositor's remark. Unless noted, the call rests on the fitted dose curve; in most records, active means well fitted curve in the direction sought with a large enough effect; inconclusive means small, poorly fitted or top-dose-only effect, or another doubt; inactive means no such curve, though single readings can be large; an effect the other way counts as inactive or inconclusive.

SMILES	ATXN2 expr inh	TGFb SMAD3 inh	ATXN viability	IL1B secr inh	HepG2 viability
O=S(=O)(c1cccc(Br)c1)N1CCN(c2nc(-c3cccs3)nc3ccccc23)CC1	/	.	/	/	.
COc1ccc(N(Cc2cccs2)C(=O)c2ccccc2C)cc1	/	.	/	/	.
Cc1ccc(NC(=O)c2ccc3c(c2)NC(=O)c2ccccc2S3)cc1	.	.	?	/	.
COc1ccccc1CNC(=O)c1ccc(-c2ccccc2Cl)o1	.	16µM	.	.	.
CCN(Cc1ccncc1)Cc1ccc2c(c1)CN(C(=O)c1cccc3c(C)c(C)[nH]c13)CCO2	/	/	.	/	/
COc1cc(C=O)ccc1Oc1nc(Nc2ccc(F)cc2F)nc(N2CCOCC2)n1	.	.	.	-56	.
O=S1(=O)CCOCCCN1Cc1ccc(F)cc1	/	.	/	/	.
CC(C)[C@H](NC(=O)Cc1ccccc1)C(=O)OCc1cc(=O)n2c(n1)sc1ccccc12	.	16µM	.	.	.
COc1ccc(CNC(=O)c2ccc(Cn3c(=O)c4cccn4c4cccnc43)cc2)cc1OC	/	.	/	/	.
CCSC(=O)N1CCN(/[N+]([O-])=N/Oc2ccc([N+](=O)[O-])cc2[N+](=O)[O-])CC1	/	?	/	/	.
CCC(CC)COC(=O)C(C#N)c1nc2ccccc2nc1N1CCN(CC)CC1 (stereo not drawn)	?	?	28.2µM	-60.3	.
O=C1N[C@H](Cc2ccccc2)COC(=O)[C@H](Cc2ccc(F)cc2)CC/C=C/C[C@@H]1CC(=O)N(CCO)Cc1ccccc1	?	?	?	-55	.
COc1ccc(S(=O)(=O)N2CCCOC2CNC(=O)C(=O)NCCCN2CCOCC2)cc1C (stereo not drawn)	.	.	.	.	1.4µM
COc1cc(/C=N/Nc2snc(SC)c2C#N)cc(OC)c1OC	3.16µM	?	?	.	.
CCN1CCN(C(=O)c2ccc3c(c2)N(Cc2ccc(F)cc2)C(=O)c2ccccc2S3(=O)=O)CC1	/	/	/	/	.
Cc1ccccc1NC(=O)Nc1ccc2nc(N3CCN(C)CC3)cc(C)c2c1	.	.	.	/	.
COc1ccc2[nH]c(C(=O)NCCN3CCCCC3)cc2c1	.	.	.	.	7.9µM
CCOc1ccc(NC(=O)c2ccc3c(=O)n4nc(Nc5ccccc5C)sc4nc3c2)cc1	.	.	.	/	.
Clc1cccc(N2CCN(c3ncnc4c3nc3n4CCCCC3)CC2)c1	18µM	?	/	/	.
COC(=O)c1cc(OC)c(OC)cc1NC(=O)Nc1ccc(OC)cc1	.	?	.	.	.
O=c1oc(-c2ccc(O)c(O)c2)cc2cccc(O)c12	.	.	.	.	.
CC(=O)Nc1ccccc1-c1nc2ccccc2n(CC(=O)c2ccc(C)c(C)c2)c1=O	/	.	/	/	.
COc1ccc(/C=N/n2cnn(Cc3ccccc3Cl)c2=S)cc1OC	.	.	.	-55	.
COCCN(C(=O)CCl)C(C(=O)NC1CCCCC1)c1ccccc1C (stereo not drawn)	?	?	/	-101	.
CCc1ccc(-c2nc(CN3CCC(C(=O)NCc4ccccc4OC)CC3)c(C)o2)cc1	/	?	/	?	14.1µM
SMILES	ATXN2 expr inh	TGFb SMAD3 inh	ATXN viability	IL1B secr inh	HepG2 viability
CC(=O)Nc1ccc(NC(=O)Nc2ccc3c(c2)N(C)C(=O)CS3)cc1	.[11.3 µM]	.	.	?	.
CCCCCCn1ccc(=N)cc1	?	.	.	.	.
CCc1ccc(CNC(=O)c2cnc3sc(N4CCOCC4)nn3c2=O)cc1	/	.	/	/	.
CCOC(=O)c1c(C)[nH]c(CCC(=O)NCCCN2CCN(c3ccccc3F)CC2)c1C	/	?	/	/	.
Cc1nn(C)c(Cl)c1S(=O)(=O)N(Cc1ccco1)c1ncnc2nc[nH]c12	/	.	/	/	.
Cc1ccc(-n2cc(CNCCn3nc(C)cc3C)c(-c3ccc(F)cc3)n2)cc1	?	?	?	-91	.
Cc1ccc(Cc2cnc(NC(=O)/C(C#N)=C/c3ccc(-c4ccc([N+](=O)[O-])cc4)o3)s2)cc1	15.8µM	.	/	.	.
OC(COc1ccc(F)cc1Cl)CN1CCC(Cc2ccccc2)CC1 (stereo not drawn)	/	?	?	-61	16µM
CN(C)C(=O)c1ccc(Nc2nc(-c3cccs3)nc3ccccc23)cc1	.	.	.	-74	.
COc1ccc(-n2cc(-c3ccccc3)c3c(N4CCN(CCO)CC4)ncnc32)cc1	?	?	?	?	.
O=C(C1CCCCC1)N1CCOc2ccc(CN3CCN(Cc4ccccn4)CC3)cc2C1	/	/	.	/	/
Cc1ccc(Cn2cc(C(=O)c3ccc4c(c3)OCO4)c(=O)c3cc(C)ccc32)cc1	.	.	?	/	.
CCN(CC)CCNC(=O)c1cc2c(-c3cccc(OC)c3)nn(C)c2s1	?	.	?	-79	.
COc1ccc(O)c(C2Nc3ccccc3-n3c(-c4ccccc4)c4c(=O)n(C)c(=O)n(C)c4c32)c1 (stereo not drawn)	.	?	.	/	.
CSc1ccc(CNc2ccc(Cl)cc2)cc1	.	.	.	-73	.
Fc1cccc(Cc2noc(CN3CCCCC3CCc3ccccn3)n2)c1 (stereo not drawn)	.	.	.	-79	.
Cc1cc(CC(C)CC(C)(C)C)n(O)c(=O)c1 (stereo not drawn)	/	5.6µM	/	/	.
Cc1sc2nc(CSc3ccccc3)nc(N3CCC(C(N)=O)CC3)c2c1C	/	?	?	-62.8	.
CCOC(=O)/C(=C\C=C1/Sc2cc(OCC)c(OCC)cc2N1CC)C(C)=O	.	.	/	-93.0	.
Fc1ccc(Nc2nc(Nc3ccc(F)cc3)nc(N3CCOCC3)n2)cc1	.	.	.	/	.
CCc1c(C)nc2ccc(Br)cc2c1SCCC#N	.	?	.	-183	.
N#Cc1ccsc1NC(=O)c1ccc(Cl)c([N+](=O)[O-])c1	/	7.1µM	.	?	.
CN=Cc1nc(-c2ccccc2)oc1O	.	.	.	.	.
COc1ccc(-c2cc(C(F)(F)F)nc(NC3CCCC3)n2)cc1OC	.	.	.	.	22.4µM
CCOC(=O)c1c(C)oc2c1c(CN1CCN(C(=O)OCC)CC1)c(O)c1ccccc12	.	?	?	?	.
COc1cccc(CNC(=O)CSc2c3c(nc4ccc(Cl)cc24)CCCC3)c1OC	/	?	/	/	.
C/C(=N\NC(=O)c1ccc(O)cc1)c1cccc(NC(=O)c2ccc(Cl)cc2)c1	.	.	.	-97	.
COc1ccccc1CNS(=O)(=O)c1ccc2c(c1)NC(=O)C(C)C(=O)N2 (stereo not drawn)	/	?	/	/	.
